# Measurements reported in PubChem BioAssay (EPA / NIEHS).
# Calls of active or inactive are those of the source. How the source made its calls: active means hit-call score of the fitted dose curve at least 0.9, where 1 is the maximum; inactive means score below 0.9.
# Read-out: growth arrest and DNA damage 45 (GADD45G), GADD45G (gene 10912)
# Experiment: LTEA_HepaRG_GADD45G: Life Technologies and Expression Analysis (LTEA) Assay for growth arrest and DNA damage 45 (GADD45G) using HepaRG (AID 2283499)
# Details: mRNA level, 48 h; actives raise or lower the signal
# Protocol: LTEA_HepaRG is a cell based, multiplexed-readout assay that uses HepaRG, a human liver cell line, with measurements taken at 48 hours after chemical dosing on a 96-well plate.LTEA_HepaRG_GADD45G is one of 102 assay component(s) measured in the LTEA HepaRG cell culture assay. It is a marker of Cell proliferation, survival, death.Data from the assay component LTEA_HepaRG_GADD45G was analyzed into 1 endpoint. This assay endpoint, LTEA_HepaRG_GADD45G, was analyzed with bidirectional fitting relative to DMSO as the negative control and baseline of activity. Using a type of inducible reporter, measures of mRNA induction for gain or loss-of-signal activity can be used to understand regulation of transcription factor activity. To generalize the intended target to other relatable targets, this assay endpoint is annotated to the mutagenicity response intended target family, where the subfamily is Cell proliferation, survival, death.
# A total of 1060 chemcials from the ToxCast library were tested in eight-point concentration-response experiments. Cell culture and cytotoxicity assays were conducted at Thermo Fisher Scientific's Custom Services facility (Madison, WI). A single lot of human HepaRG cells (Thermo Fisher Scientific, Frederick, MD) was used for the cell culture experiments. 96-well format collagen type I coated plates of human HepaRG cells were prepared using established methods. Briefly, cryopreserved HepaRG cells were thawed, plated at a density of approximately 100,000 cells/well in HepaRG Thaw, Plate, and General Purpose media (HPRG770, Thermo Fisher Scientific), and incubated for 48 hours. 0.5% DMSO was selected as vehicle control to balance the requisite need of DMSO in HepaRG cultures to maintain differentiation (for example, baseline metabolism, proportions of hepatocytes vs. cholangiocytes), while enabling further hepatic receptor pathway activation (for example, PXR and CAR) in response to chemical exposure. 48 hours after plating, the culture medium was replaced with HepaRG Serum-Free Incudtion Media. Cells were exposed to each test chemical in duplicate and maintained in CO2 incubators for another 48 hours. Chemical plates were thawed to room temperature and 200x concentrations of treatment groups were prepared. 8-point conentration-reponse curves were made with the highest exposure at 100 uM, followed by half-log dilutions, all in 0.5% DMSO. Each test plate contained variouse controls, induction positive controls (1mM phenobarbital), cytotoxicity positive controls ([…] aflatoxin B1), vehicle controls (0.5% DMSO), and total lysis controls (0.5% DMSO). Cell morphology images were taken using an Essen IncuCyte FLR automated microscope, with six 96-well plates imaged in about 24 minutes. Images were captured and exported and JPEG files. Spent culture media was transfered to black-well plates for the LDH assay, and remaining media was sorted at -80 C for later use. Cells were treated with RLT buffer and frozen until shipped for gene expression analysis. Total RNA was isolated from the cell suspension in 75 uL of Buffer RLT (Qiagen, Germantown, MD 20874) by Quintiles/Expression Analysis (Durham, NC) using a custom isolation procedure. Total RNA from each plate well was transferred to a preamplification plate. Fluidigm's 96.96 Dynamic ArrayTM (Fluidigm, Amsterdam, the Netherlands) technology was used for gene expression analyses by quantitative reverse transcription polymerase chain reaction (qRT-PCR, performed by Quintiles/Expression Analysis, Durham, NC)89. Standard TaqManTM Assays (Applied Biosystems/ThermoFisher Scientific, Foster City, CA) were used to assess the expression of 93 genes selected based on their selectivity and sensitivity to important hepatic receptors known to be modulated by environmental chemicals; importance in human hepatocyte functionality; and hepatotoxicity. […]
Structure (SMILES),outcome,AC50
Cc1cc(Cc2ccc(N)c(C)c2)ccc1N,inactive,
CC(=O)[C@@]1(O)CC[C@H]2[C@@H]3CCC4=CC(=O)CC[C@]4(C)[C@H]3CC[C@@]21C,inactive,
CC(=O)O,inactive,
C=CCCCCCCCCCCCC,inactive,
Cc1c(C)c2c(c(C)c1O)CCC(C)(COc1ccc(CC3SC(=O)NC3=O)cc1)O2 (stereo not given),,19.1 µM (active)
Oc1ccc(O)cc1,inactive,
CCCCCCC(C=O)=Cc1ccccc1,inactive,
CCOCCOCCO,inactive,
CCCCC(CC)COC(=O)CCCCCCCC(=O)OCC(CC)CCCC (stereo not given),inactive,
N[C@@H](Cc1c[nH]c2ccccc12)C(=O)O,inactive,
NCCOCCOCCN,inactive,
O=[Si]=O,inactive,
CCCCOC(=O)CCCCC(=O)OCCCC,inactive,
CC(C)c1cccc(C(C)C)c1NC(=O)NS(=O)(=O)c1cc(C(C)(C)O)co1,inactive,
COC(=O)[C@H]1[C@H]2C[C@@H]3c4[nH]c5cc(OC)ccc5c4CCN3C[C@H]2C[C@@H](OC(=O)c2cc(OC)c(OC)c(OC)c2)[C@@H]1OC,,24.6 µM (active)
CC(C)(C)c1ccccc1,inactive,
O=NO,inactive,
Nc1nc(=S)c2[nH]cnc2[nH]1,inactive,
S=c1[nH]c2ccccc2s1,inactive,
CC(C)(O)c1ccc(CNC(=O)c2cccnc2Oc2ccc(F)cc2)cc1,inactive,

Structure (SMILES),outcome,AC50
OCC(CO)n1cnc(-c2ccc(F)cc2)c1-c1ccnc(Oc2ccccc2)n1,inactive,
CCCCc1nc2cccnc2n1Cc1ccc(-c2ccccc2-c2nnn[nH]2)cc1,inactive,
O=Cc1ccccc1C=O,inactive,
CCCC(=O)O,inactive,
CC(C)OC(=O)C(C)(C)Oc1ccc(C(=O)c2ccc(Cl)cc2)cc1,inactive,
O=C1c2c(O)cccc2Cc2cccc(O)c21,inactive,
CC(=O)S[C@H](C(=O)N[C@H]1Cc2ccccc2[C@H]2CCC[C@@H](C(=O)O)N2C1=O)C(C)C,inactive,
CCCCCCCCCCCCCCCCO,inactive,
CC(N)=O,inactive,
Cn1cnc2c1c(=O)[nH]c(=O)n2C,inactive,
CC1(C)C(=O)NC(=O)N1CO,inactive,
O=C(O)c1[nH]n(-c2ccc(S(=O)(=O)O)cc2)c(=O)c1N=Nc1ccc(S(=O)(=O)O)cc1,inactive,
CC1=C(C)S(=O)(=O)CCS1(=O)=O,inactive,
CCCCC(CC)COP(=O)(OCC(CC)CCCC)OCC(CC)CCCC (stereo not given),inactive,
Cc1ccc(C(C)(C)C)c(O)c1,inactive,
O=C1O[C@H]([C@H](O)CO)C(O)=C1O,inactive,
CC(=O)OC1CC(C)OC(C)O1 (stereo not given),inactive,
OCC(O)CO,inactive,
CC(C)NCC(O)c1ccc(O)c(O)c1 (stereo not given),inactive,
O=C1OC(c2ccc(O)cc2)(c2ccc(O)cc2)c2ccccc21,inactive,
